The results in this text go back to PubChem BioAssay (NCI).

About 83,000 compounds went through this panel and 20% of them were active in at least one assay; those are over-represented in the sample as a whole.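 A percent growth of 40 corresponds to 60% growth inhibition; 0 means no net growth; -100 means all cells died. Active threshold: below 10.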 Values without a mark were called inactive. Active and inactive are the calls of the source.

Test in all cases: NCI-60 one-dose screen, 48 h (100 = growth as untreated, 0 = no growth, -100 = all killed)
One assay concerns SK-MEL-2 melanoma. The conditions noted are these: 10 µM unless noted.
Another assay relates to EKVX NSCLC. As to conditions: 10 µM unless noted.
Another assay relates to SN12C renal. The conditions noted are these: 10 µM unless noted.
In another assay the test system is UO-31 renal. The conditions noted are these: 10 µM unless noted.
For a further assay, the system named is TK-10 renal. As to conditions: 10 µM unless noted.
Another assay deals with ACHN renal. The conditions noted are these: 10 µM unless noted.
In the next assay the test system is A498 renal. As to conditions: 10 µM unless noted.
A further assay has as its system CCRF-CEM leukemia. As to conditions: 10 µM unless noted.
The next assay relates to MOLT-4 leukemia. As to conditions: 10 µM unless noted.
The subject of the next assay is SR leukemia. As to conditions: 10 µM unless noted.
A further assay relates to RPMI-8226 leukemia. The conditions noted are these: 10 µM unless noted.
In the next assay the test system is OVCAR-8 ovarian. The conditions noted are these: 10 µM unless noted.
The test system of a further assay is OVCAR-5 ovarian. The conditions noted are these: 10 µM unless noted.
In a further assay the test system is OVCAR-4 ovarian. The conditions noted are these: 10 µM unless noted.
The test system of another assay is SK-OV-3 ovarian. As to conditions: 10 µM unless noted.
The test system of the next assay is IGROV1 ovarian. As to conditions: 10 µM unless noted.
Another assay relates to OVCAR-3 ovarian. The conditions noted are these: 10 µM unless noted.
In the next assay the test system is HS 578T breast. As to conditions: 10 µM.
The next assay deals with NCI/ADR-RES ovarian. The conditions noted are these: 10 µM unless noted.
The next assay relates to CAKI-1 renal. The conditions noted are these: 10 µM unless noted.

On to `CCN(CC)Cc1cc(Nc2nc(NC3CCC(N(C)C)CC3)c3ccccc3n2)ccc1OC` (stereo not drawn), for which the growth in the assay on SK-MEL-2 melanoma is 116%; with EKVX NSCLC, 89%; in the assay on SN12C renal, 71.5%; in the assay with UO-31 renal, 73.3%; in the assay on TK-10 renal it was 105%; in the assay on ACHN renal it was 90.8%. Also, the growth was 119% with A498 renal; 66.1% in the assay on CCRF-CEM leukemia; 48.2% in the assay on MOLT-4 leukemia; 49.6% in the assay on SR leukemia; 0.511% (active) with RPMI-8226 leukemia; 63.8% in the assay on OVCAR-8 ovarian. Also, the growth in the assay on OVCAR-5 ovarian was 92.3%; with OVCAR-4 ovarian it was 52.1%; in the assay with SK-OV-3 ovarian, 107%; with IGROV1 ovarian it was 82.4%; in the assay on OVCAR-3 ovarian it was 92.4%; with HS 578T breast it was 73.4%. In the assay on NCI/ADR-RES ovarian, the growth was 98.1%.

Regarding `Cc1nc2n[nH]c(N)c2nc1C`, the growth in the assay on SK-MEL-2 melanoma was 103%; in the assay on EKVX NSCLC it was 106%; with SN12C renal, 103%; in the assay with UO-31 renal, 87%; with TK-10 renal, 104%; in the assay on ACHN renal, 104%. Also, the growth with CAKI-1 renal is 106%; with A498 renal, 120%; in the assay with CCRF-CEM leukemia, 101%; in the assay on RPMI-8226 leukemia, 106%; in the assay on OVCAR-8 ovarian it was 95.1%; with OVCAR-5 ovarian, 102%. Further, the growth was 106% in the assay on OVCAR-4 ovarian; 104% in the assay on SK-OV-3 ovarian; 97.9% in the assay with IGROV1 ovarian; 104% in the assay on OVCAR-3 ovarian; 114% with HS 578T breast; 103% in the assay with NCI/ADR-RES ovarian.

Take `CCc1ccc(Nc2ncnc3c2cnn3-c2cccc(Br)c2)cc1`: the growth is 108% with SK-MEL-2 melanoma; 102% in the assay with EKVX NSCLC; 101% in the assay on SN12C renal; 85.6% in the assay on UO-31 renal; 107% in the assay on TK-10 renal; 108% in the assay with ACHN renal. Besides, the growth in the assay with A498 renal is 70.7%; in the assay on CCRF-CEM leukemia it was 131%; in the assay on MOLT-4 leukemia it was 101%; with SR leukemia, 108%; in the assay on RPMI-8226 leukemia it was 117%; with OVCAR-8 ovarian, 93.3%. Also, the growth was 102% with OVCAR-5 ovarian; 105% with OVCAR-4 ovarian; 104% in the assay on SK-OV-3 ovarian; 113% in the assay on IGROV1 ovarian; 103% with OVCAR-3 ovarian; 103% in the assay with HS 578T breast. Further, the growth in the assay with NCI/ADR-RES ovarian is 100%.

For the molecule `O=C1Nc2ccccc2/C1=C/c1c[nH]c2ccccc12`, the growth was 99.8% in the assay with SK-MEL-2 melanoma; 15.7% in the assay on EKVX NSCLC; 64.5% with SN12C renal; 29.3% in the assay on UO-31 renal; 110% with TK-10 renal; 66.7% in the assay on ACHN renal. The growth is 91.6% in the assay on A498 renal; 58.9% in the assay on CCRF-CEM leukemia; 65.6% with MOLT-4 leukemia; 77.5% with SR leukemia; 77.1% with RPMI-8226 leukemia; 84.9% with OVCAR-8 ovarian. Also, the growth was 105% with OVCAR-5 ovarian; 71.7% in the assay with OVCAR-4 ovarian; 95.7% with SK-OV-3 ovarian; 2.73% (active) in the assay with IGROV1 ovarian; 93.5% in the assay on OVCAR-3 ovarian; 67.6% in the assay on HS 578T breast. Besides, the growth in the assay on NCI/ADR-RES ovarian is 89.6%.

As for `COc1cc2c(cc1C)NC(=O)/C2=C\c1c[nH]c2ccccc12`, the growth was 76.4% in the assay on SK-MEL-2 melanoma; 74.5% in the assay with EKVX NSCLC; 67.8% with SN12C renal; 27.6% with UO-31 renal; 83.7% with TK-10 renal; 61.8% in the assay on ACHN renal. Moreover, the growth in the assay with A498 renal is 78.5%; in the assay with CCRF-CEM leukemia, 53.6%; with MOLT-4 leukemia, 24.4%; in the assay with SR leukemia it was 46.4%; with RPMI-8226 leukemia it was 59.7%; with OVCAR-8 ovarian it was 69.3%. Moreover, the growth in the assay with OVCAR-5 ovarian was 75.3%; in the assay with OVCAR-4 ovarian it was 64.8%; in the assay with SK-OV-3 ovarian it was 97.4%; with IGROV1 ovarian, -6.11% (active); in the assay on OVCAR-3 ovarian it was 65.9%; with NCI/ADR-RES ovarian, 77%.

Take `CO[C@@]12[C@@H]3NC3CN1C1=C(C(=O)C(N)=C(C)C1=O)[C@@H]2COC(N)=O` (stereo partly drawn): the growth in the assay on SK-MEL-2 melanoma is -11.2% (active); in the assay with EKVX NSCLC, 49.6%; in the assay on SN12C renal it was 24.6%; with UO-31 renal, 5.54% (active); with TK-10 renal it was 9.47% (active); with ACHN renal it was -10.3% (active). Besides, the growth in the assay on CAKI-1 renal was 14.9%; in the assay with A498 renal, -82.9% (active); in the assay on CCRF-CEM leukemia it was 27.1%; in the assay on OVCAR-8 ovarian, 15.8%; in the assay on OVCAR-5 ovarian it was 45.7%; with SK-OV-3 ovarian it was 5.63% (active). Besides, the results for the growth with IGROV1 ovarian, in the assay on HS 578T breast and in the assay with NCI/ADR-RES ovarian were 33.1%, 70.9% and 51.4%, respectively.

Take `COc1cccc(/C=N/N=C(N)N)c1`: the growth in the assay on SK-MEL-2 melanoma was 107%; with EKVX NSCLC, 102%; with SN12C renal, 95.2%; with UO-31 renal, 82.6%; with TK-10 renal, 113%; in the assay on ACHN renal, 100%. Moreover, the growth is 78% in the assay on A498 renal; 108% with CCRF-CEM leukemia; 115% with MOLT-4 leukemia; 93% with SR leukemia; 104% with RPMI-8226 leukemia; 100% with OVCAR-8 ovarian. Besides, the growth was 89.7% with OVCAR-5 ovarian; 91.5% with OVCAR-4 ovarian; 111% with SK-OV-3 ovarian; 107% in the assay on IGROV1 ovarian; 105% in the assay with OVCAR-3 ovarian; 103% in the assay with NCI/ADR-RES ovarian.

In the case of `CN1CCN(Cc2ccc(NC(=O)c3cncc(C#Cc4ncc5ccccn45)c3)cc2C(F)(F)F)CC1`, the growth in the assay with SK-MEL-2 melanoma is -8.17% (active); in the assay with EKVX NSCLC, 43.9%; in the assay with SN12C renal it was 24%; in the assay with UO-31 renal it was 5.98% (active); in the assay on TK-10 renal, 53.4%; in the assay on ACHN renal it was 13.1%. Besides, the growth in the assay with A498 renal was 11.4%; with CCRF-CEM leukemia it was 8.69% (active); in the assay on MOLT-4 leukemia, 17.8%; in the assay on SR leukemia it was 15.6%; in the assay with RPMI-8226 leukemia it was 21.1%; in the assay with OVCAR-8 ovarian, 24.7%. Also, the growth in the assay with OVCAR-5 ovarian is 32.8%; with OVCAR-4 ovarian, 7.89% (active); in the assay with SK-OV-3 ovarian, 19.6%; in the assay with IGROV1 ovarian, 17.9%; with OVCAR-3 ovarian, 36.9%; in the assay with HS 578T breast it was 7.01% (active). The growth in the assay on NCI/ADR-RES ovarian is 27.7%.

`CSCCC1NC(=O)C(C(C)=Nc2ccccc2)=C1O` (stereo not drawn): the growth in the assay on SK-MEL-2 melanoma was 129%; in the assay on EKVX NSCLC, 101%; in the assay with SN12C renal, 101%; in the assay on UO-31 renal, 93.4%; in the assay on TK-10 renal it was 133%; with ACHN renal, 113%. Also, the growth was 89.3% in the assay with CAKI-1 renal; 102% in the assay on A498 renal; 106% in the assay with CCRF-CEM leukemia; 119% in the assay on MOLT-4 leukemia; 115% in the assay with RPMI-8226 leukemia; 111% with OVCAR-8 ovarian. In addition, the growth in the assay on OVCAR-5 ovarian was 120%; in the assay with OVCAR-4 ovarian, 100%; in the assay on IGROV1 ovarian, 103%; in the assay on OVCAR-3 ovarian, 117%; in the assay with HS 578T breast it was 105%; with NCI/ADR-RES ovarian, 104%.
